Data from PubChem BioAssay AID1663 (Broad Institute, 2009).
Out of some 300,000 compounds screened, about 660 (0.22%) were called active. This is one part of a sample in which actives are shown more often than they occur.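 How the source made its calls: active means mean replicate score, as percent of positive control, at or above 50; inconclusive means mean below 50 but at least one replicate at or above 50; inactive means mean and every replicate below 50.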

assay: blockers of SFLLRN-triggered platelet ATP release – cell-based, MLPCN, human platelets, primary screen (AID 1663); conditions: human platelet-rich plasma, SFLLRN dense granule ATP release, luminescence; stronger effect = higher value;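 compounds screened at 7.5 µM in platelet-rich plasma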

inhibition, active:
Cc1nc2cc(NC(=O)Nc3cccc(F)c3)ccc2n1C 56.5%, COc1cccc(C(=O)Nc2ccc(N3CCCC3)cc2)c1 87.6%, COc1ccc(C2CC(=O)Nc3sc(=N)c4c(N)c(C#N)c(N)nc4c32)cc1OC (centres undefined) 92.7%, CN(CCO)c1ccc(/C=N/Nc2nncc3ccccc23)cc1 76.1%

inhibition, inactive:
CC(=O)N/C(=C\c1ccccc1)C(=O)OC(C)C(=O)N(C)c1ccccc1 (centres undefined) -1.59%, CC1(C)CC[C@]2(C(=O)O)CC[C@]3(C)C(=CCC4[C@@]5(C)CC[C@H](O)C(C)(C)C5[C@H](O)C[C@]43C)[C@@H]2C1 (some centres undefined) 3.05%, Cc1c(Cl)cccc1NC(=O)NCc1ccc(C)n1C -4.12%, COc1cc(OC)cc(-c2nnc(SCC(=O)Nc3ccc(C(=O)O)cc3)s2)c1 -1.66%, CCOC(=O)C1C(c2ccc(Cl)cc2)NC(=S)NC1(O)C(F)(F)F (centres undefined) -3.31%, O=C(CCN1CCc2ccccc2C(O)(c2ccccc2)C1)c1ccc2c(c1)OCCO2 (centres undefined) -76.9%, COc1ccc(-c2cn3ccsc3n2)cc1 16.7%, COCCNC(=O)NC(=O)COC(=O)C1(c2ccc(Cl)cc2)CC1 11.8%, O=C(CN1CCOCC1)N1CCCc2c1c(=O)oc1ccc(OCc3ccccc3)cc21 -1.74%, Cc1ccc2c(cnn2C(=O)CCC(=O)NC2CCCC2)c1 6.24%, CNC(=S)N1CCC(NC(=O)C(Cc2ccc(F)cc2)NC(C)=O)CC1 (centres undefined) 0.885%, Cn1cc([N+](=O)[O-])c(C(=O)Nc2ccc3c(c2)OCCO3)n1 31.8%, CN(C)c1nc(=Nc2cccc(Cl)c2)ss1 -3.66%, NNC(=O)CNC(c1ccccc1)c1cc(Cl)ccc1NC(=O)c1ccccc1 (centres undefined) 2.02%, COc1cccc(C(C(=O)NC2CCCC2)N(C(=O)c2ccco2)c2cccc(C(C)=O)c2)c1OC (centres undefined) -1.88%, COc1ccc(C(C(=O)NC(C)(C)C)N(Cc2ccc(F)cc2)C(=O)CCC(=O)Nc2cc(C)on2)cc1 (centres undefined) 2.89%, CN1CCN(c2ccc(NC(=O)c3ccccc3)cc2)CC1 28.5%, C=C(C)COc1ccc(-c2ncncc2-c2ccc(OC)cc2)c(O)c1 3.43%, Cc1c(Cl)cccc1NC(=S)NCC(O)c1ccccc1 (centres undefined) 3.98%, CCOC(=O)c1ccc(NC(=O)Cn2cnc3cc(C)c(C)cc32)cc1 9.16%, CCOC(=O)c1cc2cc3ccccc3cc2oc1=O 8.56%, COc1ccc(-c2cc(-c3ccc(N)cc3)nc(N)c2C#N)cc1OC 0.00483%, CCOc1ccc(/C(O)=C2\C(=O)C(=O)N(c3ccc(OC)cc3)C2c2ccccc2[N+](=O)[O-])cc1 (centres undefined) 14.9%, CC(=O)Nc1ccc(CN2CCC(Oc3ccc(C(=O)N4CCCC4)cc3)CC2)cc1 -7.89%, Cc1ccc(-c2nc3ccccc3[nH]2)cc1N 17.1%, COc1cc(/C=N/NC(=O)c2ccc(N3CCCC3=O)cc2)ccc1O -4.06%, O=C1c2ccccc2C2=Nc3ccccc3SC(c3ccccc3F)C12 (centres undefined) 2.23%, COc1ccc(C(=O)NC2CC2)cc1OC1CCN(C/C=C/c2ccccc2)CC1 -4.81%, NS(=O)(=O)c1ccc2nc(NC(=O)C3=COCCO3)sc2c1 -2.24%, Cc1cc(C)cc(OCC(=O)O/N=C(\N)Cc2ccc([N+](=O)[O-])cc2)c1 1.64%, CC(=O)Nc1ccc(S(=O)(=O)NCC2CCC(C(=O)NCCc3ccccc3)CC2)cc1 (centres undefined) -0.696%, CCOC(=O)/C=C/c1ccc(C(F)(F)F)cc1S(=O)(=O)NC(C)(C)C 0.739%, COc1ccc(CNC(=O)c2cc(C(=O)C3CC3)c[nH]2)cc1 -3.25%, CN(C)NC(=O)C(NC(=O)c1ccc(N)cc1)C12CC3CC(CC(C3)C1)C2 (centres undefined) -0.607%, COc1ccc(-c2nc(N)sc2C2(O)C(=O)Nc3c(Br)cc(F)cc32)cc1OC (centres undefined) 7.83%
